High-throughput results (PubChem)
V-ATPase pH: regulators of yeast V-ATPase proton pumping, primary screen, pHLuorin cytosolic pH fluorescence | S. cerevisiae | response, % at 10 µM | 350,000 tested, 0.37% active; in the data active = response mostly above about 7.3%, no sharp cut-off; inactive = mostly below about 5.4%; also: actives read high
Wee1 stabilizer: Wee1 degradation inhibitors, primary screen, cell-based, HeLa, Wee1K328M-luciferase, luminescence; HeLa Luc-Wee1K328M stability; 100% = proteasome inhibitor MG132 effect; reporter increase, % at 5 µM; 220,000 tested, 1.2% active; AID 1321, 2008;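 active = activation above the mean of all tested compounds plus 3 SD, set per screening run, cut at about 8.8% in these data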;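 also: cells exposed to compound for 20 h before luminescence read; 0% = DMSO alone and 100% = MG132 at 30 µM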
Target sequence (P30291 whole entry K328M): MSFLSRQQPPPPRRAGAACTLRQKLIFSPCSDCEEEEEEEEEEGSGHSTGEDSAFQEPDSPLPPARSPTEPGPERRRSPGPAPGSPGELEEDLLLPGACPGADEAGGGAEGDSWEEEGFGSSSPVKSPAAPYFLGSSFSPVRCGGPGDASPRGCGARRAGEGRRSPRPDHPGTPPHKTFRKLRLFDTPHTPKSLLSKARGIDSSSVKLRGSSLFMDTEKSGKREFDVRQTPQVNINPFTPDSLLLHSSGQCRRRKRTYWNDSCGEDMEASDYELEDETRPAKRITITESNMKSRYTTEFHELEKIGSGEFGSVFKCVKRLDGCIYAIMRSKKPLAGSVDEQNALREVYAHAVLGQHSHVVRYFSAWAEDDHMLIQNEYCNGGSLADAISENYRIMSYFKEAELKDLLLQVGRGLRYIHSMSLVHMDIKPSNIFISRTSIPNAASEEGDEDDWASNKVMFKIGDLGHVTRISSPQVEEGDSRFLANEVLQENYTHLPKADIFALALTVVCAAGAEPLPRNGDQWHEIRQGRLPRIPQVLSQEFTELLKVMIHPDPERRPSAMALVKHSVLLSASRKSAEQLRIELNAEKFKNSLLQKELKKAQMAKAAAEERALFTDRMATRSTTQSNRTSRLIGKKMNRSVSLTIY
zVAD death inh: inhibitors of zVAD-triggered necroptosis, primary screen, L929 cells. L929 zVAD necroptosis rescue, ATP luminescence, 24 h; with zVAD 60 µM. viability rescue, % at 10 µM. 220,000 tested, 0.38% active. AID 1377, 2008;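 active = activation, scaled between plate controls, above about 75%, limit read from the data; inactive = activation under that limit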;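 also: 0% = zVAD with DMSO and 100% = DMSO alone without zVAD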
TNF death inh: inhibitors of TNF-alpha triggered necroptosis, primary screen, cell-based, Jurkat FADD-/-, single concentration; AID 463075, 2010; 220,000 tested, 0.068% active; activation (protection from cell death), % at 10 µM; Jurkat FADD-/- TNF necroptosis rescue, ATP luminescence, 24 h; 0 = TNF only, 100 = no-TNF cells;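 active = activation, meaning protection from cell death, of at least 50% relative to plate controls; inactive = activation below 50%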;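 also: necroptosis triggered by 40 ng/mL TNF-alpha added together with compound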
HSV augment: enhancers of HSV replication in host cells, fold increase, host cell viability; HSV replication augmentation in cells; maximum fold increase; 220,000 tested, 0.005% active; AID 1956, 2009; in the data active = maximum fold increase above about 1.5; tested in PC3 cells
Numbers without * were called inactive. This is a sample that favours compounds with a hit; in the whole collection about 1.4% have one here.

Screening CC1CCCCN1S(=O)(=O)c1ccc2c(c1)CCN2C(=O)C1CCC1 (stereo not drawn) returned V-ATPase pH -4.1, Wee1 stabilizer 8.8*, zVAD death inh 2.1 and TNF death inh 1.4.
`O=C(/C=C/c1ccc2c(c1)OCO2)NCCS(=O)(=O)N1CCN(c2ccccc2)CC1` gave V-ATPase pH 2.1.
`O=S(=O)(/C=C/c1ccccc1)Nc1ccc(N2CCOCC2)cc1` gave V-ATPase pH -1.9, Wee1 stabilizer 10.2*, zVAD death inh 0.8, TNF death inh -3.0 and HSV augment inactive.
For CCOC(=O)N1CCN(C(=O)c2ccc3c(c2)N(Cc2ccccc2)CCS3)CC1 the results were V-ATPase pH 5.2.
COc1cc(/C=C2\SC(N)=NC2=O)ccc1OCC(=O)Nc1ccc(C)cc1 was read as V-ATPase pH 1.4, Wee1 stabilizer 8.9*, zVAD death inh 10.6, TNF death inh -6.4 and HSV augment inactive.
For Cc1cc(C)cc(N=Cc2ccc([N+](=O)[O-])s2)c1 the results were V-ATPase pH 112.0*, Wee1 stabilizer -2.4, zVAD death inh 1.2, TNF death inh -8.0 and HSV augment inactive.
`CCOC(=O)c1cc(CC)sc1/N=C/C1C(=O)CCCC1=O` gave V-ATPase pH -1.9, Wee1 stabilizer -1.5, zVAD death inh 2.4, TNF death inh -2.1 and HSV augment inactive.
Cc1ccc2nc(N/C(=N/S(=O)(=O)c3ccc(F)cc3)c3ccccc3)sc2c1 was read as V-ATPase pH -6.1, Wee1 stabilizer -1.9, zVAD death inh 4.3, TNF death inh -0.3 and HSV augment inactive.
CC(C)c1ccccc1NS(C)(=O)=O was read as Wee1 stabilizer 16.0*, zVAD death inh 3.6, TNF death inh 1.0 and HSV augment inactive.
For O=C(NCCc1ccccc1)c1ccccc1F the results were V-ATPase pH 4.5, Wee1 stabilizer 0.1, zVAD death inh -0.1, TNF death inh -0.6 and HSV augment inactive.
CC(=O)c1sc(NC(=O)CS(=O)(=O)c2ccccc2)nc1-c1ccccc1 was read as V-ATPase pH 18.4*.
`CC(C)c1nc(N2CCN(C(=O)c3ccccc3)CC2)c(C#N)c2c1COC(C)(C)C2` gave V-ATPase pH 7.8, Wee1 stabilizer 0.5, zVAD death inh -0.3, TNF death inh -0.7 and HSV augment inactive.
For COc1ccc(NC(=O)CN2C(=O)NC(C)(c3ccc(C)cc3)C2=O)cn1 (stereo not drawn) the results were V-ATPase pH -1.3.
COc1ccc(C(=O)Nc2ccccc2C(=O)NC2CC2)c(OC)c1OC was read as V-ATPase pH 0.2.
CCCn1c(SCC(=O)NCCCN2CCCC2=O)nc2ccccc2c1=O was read as V-ATPase pH -2.4.
Screening CN(C)S(=O)(=O)c1cccc(CNCC2COc3ccccc3O2)c1 (stereo not drawn) returned V-ATPase pH 4.8.
CCn1c(=O)c([N+](=O)[O-])c(Cl)c2ccccc21 was read as V-ATPase pH 20.5*, Wee1 stabilizer -5.1, zVAD death inh 27.9, TNF death inh -7.2 and HSV augment inactive.
Screening COc1ccc(C(=O)NCc2nnc(SCC(=O)N3CCOCC3)o2)cc1 returned V-ATPase pH -1.4, Wee1 stabilizer 1.8, zVAD death inh 1.0, TNF death inh 0.7 and HSV augment inactive.
For O=C(Cc1ccccc1)NN1C(=O)/C(=C/c2ccccc2C(=O)O)SC1=S the results were V-ATPase pH -2.5, Wee1 stabilizer -0.1, zVAD death inh -0.1, TNF death inh 0.2 and HSV augment inactive.
Screening COc1ccc(C(C)C)cc1S(=O)(=O)N1CCC(C(=O)NCC2CCCO2)CC1 (stereo not drawn) returned V-ATPase pH -0.3.
For Cn1c(=O)c2c(nc(N3CCN(Cc4ccccc4)CC3)n2CCCc2ccccc2)n(C)c1=O the results were V-ATPase pH 1.0, Wee1 stabilizer 10.0*, zVAD death inh -0.1, TNF death inh -7.1 and HSV augment inactive.
`COc1ccc2ccccc2c1/C=N/NC(=O)c1sc(N)c(C#N)c1C` gave V-ATPase pH -0.8, Wee1 stabilizer -0.4, zVAD death inh 1.0, TNF death inh 2.5 and HSV augment inactive.
Screening Brc1cc2c(cc1/C=N/Nc1nc(N3CCCCC3)nc(N3CCCCC3)n1)OCO2 returned Wee1 stabilizer 14.4*, zVAD death inh 0.8, TNF death inh 2.3 and HSV augment inactive.
CC(=O)c1c(C)[nH]c(C(=O)OCc2c(F)cccc2Cl)c1C was read as V-ATPase pH -0.4, Wee1 stabilizer -1.6, zVAD death inh 1.4, TNF death inh -1.3 and HSV augment inactive.
`COc1cccc(CNS(=O)(=O)c2ccc3c(c2)CCN3C(=O)C2CC2)c1` gave V-ATPase pH 2.7, Wee1 stabilizer 9.2*, zVAD death inh -0.9, TNF death inh 0.0 and HSV augment inactive.
Screening CNC(=O)c1c(Br)cnn1-c1ccc(C)cc1 returned V-ATPase pH 2.9, Wee1 stabilizer 9.2*, zVAD death inh -0.2, TNF death inh -0.1 and HSV augment inactive.
Screening Cc1ccc(NC(=O)COC(=O)C2=COCCO2)c([N+](=O)[O-])c1 returned V-ATPase pH -0.3, Wee1 stabilizer 9.3*, zVAD death inh 3.6, TNF death inh -0.3 and HSV augment inactive.
`O=[N+]([O-])c1ccc(C=Nc2ccc(Cl)c([N+](=O)[O-])c2)s1` gave V-ATPase pH 145.2*, Wee1 stabilizer -1.8, zVAD death inh 6.9, TNF death inh -16.6 and HSV augment inactive.
`COC(=O)c1ccc(NC(=O)CCNS(=O)(=O)c2cccc3nonc23)cc1` gave V-ATPase pH 0.2, Wee1 stabilizer 9.1*, zVAD death inh -0.9, TNF death inh 2.7 and HSV augment inactive.
`O=C(OC(C(=O)Nc1ccc([N+](=O)[O-])cc1Br)c1ccccc1)c1ccccc1` (stereo not drawn) gave V-ATPase pH -3.1, Wee1 stabilizer 0.6, zVAD death inh -0.1, TNF death inh 75.6* and HSV augment inactive.
For COc1cc(-c2cc(=O)c3c(O)c(OC)c(OC)c(O)c3o2)ccc1O the results were V-ATPase pH 3.5, Wee1 stabilizer -0.8, zVAD death inh 32.7, TNF death inh -6.8 and HSV augment inactive.
Screening CSCCC(NC(=O)c1ccccc1Br)C(=O)NNC(=O)c1ccco1 (stereo not drawn) returned V-ATPase pH -0.4.
Screening O=C(O)c1ccc(-c2nc(-c3ccccc3)cs2)cc1 returned V-ATPase pH -0.9, Wee1 stabilizer 9.6*, zVAD death inh 4.0, TNF death inh -0.4 and HSV augment inactive.
O=C(NC(=S)N1CCN(c2ccc(O)cc2)CC1)c1ccco1 was read as V-ATPase pH 0.5.
